Hit rate of the full screen: of about 190,000 compounds, about 1,900 (1%) were called active.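 Rule for the calls: active = percentage of spot-positive cells more than 3 SD above its plate mean, without a fluorescence outlier flag or 80% toxicity; inconclusive = no clear call, values can overlap the other calls; inactive = the rest.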 The sample as a whole holds a higher share of actives than the screen did.

A short description of this experiment: autophagy modulators in MEF cells, primary screen, imaging, high-content, MEF GFP-LC3 (AID 463193).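 For % cells with GFP-LC3 spots: spot-positive cell cutoff set from DMSO-treated cells.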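 For toxicity: cell loss after 18 h compound exposure.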 The note with it: MEF GFP-LC3 puncta imaging, at 10 µM; % cells with GFP-LC3 spots: stronger effect = higher value; toxicity: measured here: cell loss, nuclei count.
With `CC(Nc1nc(N2CCCC2)nc2ccccc12)c1ccccc1` (configuration not stated), the % cells with GFP-LC3 spots is 13.8% (active) and the toxicity turned out to be -2.79%.
On the same counts, the results for `COc1ccc([C@H]2[C@H](C(C)=O)N3N=Cc4ccccc4C3C23C(=O)OC(C)(C)OC3=O)cc1` (some centres not stated) are 3.81% (inactive) and -2.15%.
Take `CCc1cc(Br)ccc1NC(=O)C1CCCO1` (configuration not stated): the % cells with GFP-LC3 spots was 2.25% (inactive) and the toxicity is -4.23%.
On the same counts, the results for `CCCC(=O)NC(C)C(c1cccs1)N1CCN(c2ccccc2)CC1` (configuration not stated) are 5.17% (active) and 28.7%.
As to `O=C(CSc1nc(-c2ccco2)cc(C(F)(F)F)n1)NCc1cccs1`, the % cells with GFP-LC3 spots was 11.9% (active) and the toxicity was found to be 19.8%.
On the same counts, the results for `O=C(NCC(=O)N(CC1CCCO1)C(C(=O)NC1CCCCC1)c1ccccc1)c1ccco1` (configuration not stated) are 0.515% (inactive) and -9.95%.
On the same counts, the results for `O=c1nc2s/c(=C\c3ccco3)c(=O)n2nc1Cc1ccccc1` are 1.32% (inactive) and -3.5%.
On the same counts, the results for `CCOC(=O)C1CCCN(C(=O)c2cncc(Br)c2)C1` (configuration not stated) are 9.51% (inactive) and 4.79%.
`CCCCS(=O)c1snnc1C` (configuration not stated): the % cells with GFP-LC3 spots is 3.68% (inactive) and the toxicity is 1.95%.
With `CCOC(=O)N1CC=C2C(C#N)=C(N)C(C#N)(C#N)[C@H](c3cccs3)[C@H]2C1`, the % cells with GFP-LC3 spots is 11.3% (inactive) and the toxicity was -6.29%.
On the same counts, the results for `CSc1nc2ccccc2c(=O)n1Cc1ccc(F)cc1` are 35.2% (active) and 0.835%.
On the same counts, the results for `CC(Oc1cccc(NC(=O)c2cccs2)c1)C(=O)c1ccccc1` (configuration not stated) are 9.23% (inactive) and 21.1%.
For `COCCNC(=O)Cn1cc2c(n1)CCCCC2`, the % cells with GFP-LC3 spots is 4.61% (inactive) and the toxicity was -6.66%.
Regarding `COC(=O)c1ccc(C(=O)Nc2cc(Cl)ccc2Cl)cc1NC(=O)c1ccccc1C`, the % cells with GFP-LC3 spots is 29.3% (active) and the toxicity was -19.2%.
As for `CCC(=O)c1ccc(OCC(O)CN2CCN(c3cccc(C(F)(F)F)c3)CC2)cc1` (configuration not stated), the % cells with GFP-LC3 spots was 13.1% (active) and the toxicity was 8.02%.
Taken in the same sequence, the figures for `COc1cc(CNc2ncn[nH]2)ccc1OCc1ccccc1C` were 0.305% (inactive) and 8.6%.
With `Oc1ccc(-c2csc(Nc3cccnc3)n2)cc1`, the % cells with GFP-LC3 spots was 7.75% (inactive) and the toxicity came out at -0.924%.
On the same counts, the results for `Fc1ccc2nc(-c3ccccc3)nc(SCc3nnc(-c4ccccc4)o3)c2c1` are 4.88% (inactive) and 16.1%.
On the same counts, the results for `CCc1ccc2c(c1)C1(NN=C(c3ccccc3)S1)C(=O)N2` (configuration not stated) are 24.9% (active) and 40.3%.
On the same counts, the results for `CCOC(=O)NNC(=O)c1ccc(Cl)cc1` are 2.34% (inactive) and 8.61%.
Consider `O=C(NNC1CC(=O)N(c2cccc(Cl)c2)C1=O)c1cccnc1` (configuration not stated), for which the % cells with GFP-LC3 spots is 14.6% (inactive) and the toxicity is -11.8%.
On the same counts, the results for `O=C(CSc1ncnc2c1nnn2Cc1ccc(F)cc1)NC1CCCC1` are 19.5% (inactive) and 3.4%.
On the same counts, the results for `CCN1C(=O)/C(=c2\s/c(=C3\Sc4ccccc4N3C)c(=O)n2C)N(C)C1=S` are 1.17% (inactive) and 19.3%.
As to `O=C(Nc1ccc2oc(-c3ccc4ccccc4c3)nc2c1)c1cccs1`, the % cells with GFP-LC3 spots was 3.28% (active) and the toxicity is -13.1%.
On the same counts, the results for `Cn1c(N)c(C(=O)COC(=O)c2cnc(Cl)c(Cl)c2)c(=O)n(C)c1=O` are 0.712% (inactive) and 15.7%.
On the same counts, the results for `CCOCCCNC(=O)C(NC(=O)c1ccc(=O)[nH]c1)c1ccc(C)cc1` (configuration not stated) are 3.93% (inactive) and -0.266%.
Taken in the same sequence, the figures for `CCCC(=O)NC(=S)Nc1ccc(CN2CCOCC2)cc1` were 10.3% (inactive) and -3.3%.
As for `CN(c1ccccc1)S(=O)(=O)c1ccc(Cl)c(C(=O)OCC(=O)N2CCOCC2)c1`, the % cells with GFP-LC3 spots is 0.158% (inactive) and the toxicity was 2.3%.
On the same counts, the results for `N#C/C(=C\c1ccccc1C(F)(F)F)C(=O)Nc1ccccc1F` are 17.6% (inactive) and -10.6%.
Taken in the same sequence, the figures for `Cc1cccc(Cn2cnc3c(N)c(C)c(C)cc32)c1` were 1.71% (inactive) and 1.99%.
`O=C(CN1C(=O)NC2(CCCC2)C1=O)NCC1CCCO1` (configuration not stated): the % cells with GFP-LC3 spots was 11.1% (inactive) and the toxicity is 7.52%.
Taken in the same sequence, the figures for `CCOc1cccc(OCCCOc2cccc3cccnc23)c1` were 3.63% (inactive) and -4.48%.
Take `O=C(Nc1cccc(F)c1)N1C2CCC1CC(O)(c1cccnc1)C2` (configuration not stated): the % cells with GFP-LC3 spots was 1.55% (inactive) and the toxicity was determined as 2.7%.
Taken in the same sequence, the figures for `CCOC(=O)N1CCN(C(=O)CSc2nc(C)nc3c2c(=O)n(C)c(=O)n3C)CC1` were 12.3% (inactive) and 3.6%.
Taken in the same sequence, the figures for `COc1ccc(S(=O)(=O)Nc2c(C)n(C)n(-c3ccccc3)c2=O)cc1` were 4.67% (inactive) and 4.21%.
On the same counts, the results for `CCc1ccc(NC(=O)Cn2nc(C)c([N+](=O)[O-])c2C)cc1` are 13.4% (active) and 38.8%.
On to `COc1ccc2c(c1)CCc1c(C(=O)Nc3c(C)n(C)n(-c4ccccc4)c3=O)noc1-2`, for which the % cells with GFP-LC3 spots is 10.1% (inactive) and the toxicity turned out to be 17.1%.
Taken in the same sequence, the figures for `O=C(CCn1c(SCC(=O)c2ccccc2)nc2ccccc2c1=O)NCc1ccc(F)cc1` were 5.36% (inactive) and 4.33%.
On the same counts, the results for `CSc1nc(N)c(C#N)c(-c2ccccc2Cl)c1C#N` are 1.32% (inactive) and 7.01%.
For `COc1cc(/C=C/C2=CC(C)(C)NC(=S)N2)cc(OC)c1OC`, the % cells with GFP-LC3 spots was 1.56% (inactive) and the toxicity came to 6.84%.
On the same counts, the results for `N#C/C(=C\C1=C(N2CCOCC2)C(=C\c2ccccc2)/CC1)C(=O)Nc1ccccc1F` are 94.8% (active) and 9.15%.
Consider `Cc1ccc(N2CCN(S(=O)(=O)N(C)C)CC2)cc1Cl`, for which the % cells with GFP-LC3 spots is 10.8% (inactive) and the toxicity is 7.23%.
Taken in the same sequence, the figures for `CN(C)c1ccc(-n2cccc2/C=C2/SC(=Nc3ccc(F)cc3)NC2=O)cc1` were 93.2% (active) and -20.2%.
On the same counts, the results for `O=C(NCc1ccco1)c1nn2cccnc2c1Cl` are 2.07% (inactive) and -10.5%.
With `CCc1nnc(NC(=O)CCCSc2nc3ccccc3[nH]2)s1`, the % cells with GFP-LC3 spots is 1.66% (inactive) and the toxicity came out at -3.54%.
Turning to `CCCOC(=O)c1[nH]c2c(c1C)C(=O)CC(c1cc(OC)c(OC)c(OC)c1)C2` (configuration not stated), the % cells with GFP-LC3 spots was 12.1% (inactive) and the toxicity turned out to be 15.9%.
`CCN1/C(=C/c2ccc3ccc(C)cc3[n+]2CC)Sc2ccccc21`: the % cells with GFP-LC3 spots was 42.4% (active) and the toxicity was 14.3%.
On the same counts, the results for `CC1Cc2ccccc2N1C1=CC(=O)CC(C)(C)C1` (configuration not stated) are 2.88% (inactive) and 3.93%.
Taken in the same sequence, the figures for `O=C(NCc1ccncc1)C(=O)NCc1ccco1` were 0.301% (inactive) and -9.14%.
Taken in the same sequence, the figures for `CCC(CC)NC(=O)CSc1nnc(-c2c[nH]c3ccccc23)o1` were 15.7% (inactive) and 28.2%.
Regarding `O=C(CCn1c(=O)[nH]c2ccccc2c1=O)NCCCN1CCN(c2cccc(Cl)c2)CC1`, the % cells with GFP-LC3 spots is 7.4% (inactive) and the toxicity was 9.47%.
`O=C(Nc1nc2ccc([N+](=O)[O-])cc2s1)c1ccc(S(=O)(=O)N2CCCc3ccccc32)cc1`: the % cells with GFP-LC3 spots was 16.8% (inactive) and the toxicity turned out to be 25.4%.
Turning to `O=C(Nc1cccc([N+](=O)[O-])c1)Nc1ccc(Cl)cn1`, the % cells with GFP-LC3 spots is 1.56% (inactive) and the toxicity is 15.9%.
In the case of `CC(=O)n1c(C=Nc2ccccc2)c(O)c2ccccc21`, the % cells with GFP-LC3 spots is 6.01% (inactive) and the toxicity is -16%.
On the same counts, the results for `O=Cc1cn(Cc2ccccc2)nc1-c1cccnc1` are 0.945% (inactive) and 1.14%.
On the same counts, the results for `CN(c1ccccc1)S(=O)(=O)c1cc(C(=O)OCC(=O)N2CCN(C(=O)c3ccco3)CC2)ccc1Cl` are 11.3% (active) and -3.57%.
On the same counts, the results for `CCN(CC)C(=O)CN(c1cccc([N+](=O)[O-])c1)S(=O)(=O)c1ccccc1` are 0.147% (inactive) and 2.32%.
Turning to `Cc1cc([N+](=O)[O-])nn1CCCC(=O)Nc1cccnc1Cl`, the % cells with GFP-LC3 spots was 8.6% (inactive) and the toxicity was 1.08%.
Regarding `CCC(=O)Nc1cc(C(F)(F)F)ccc1N1CCCC1`, the % cells with GFP-LC3 spots was 0.264% (inactive) and the toxicity was -3.5%.
Turning to `C=CCN1C(=O)C(Cc2ccc(OCC)cc2)SC1=Nc1ccc(C(=O)O)cc1` (configuration not stated), the % cells with GFP-LC3 spots was 9.61% (inactive) and the toxicity turned out to be -5.34%.
Taken in the same sequence, the figures for `O=C(Cn1cnc2c(nnn2Cc2ccc(F)cc2)c1=O)NCc1ccc2c(c1)OCO2` were 2.36% (inactive) and -2.24%.
Taken in the same sequence, the figures for `O=C(Nc1ccc(Br)cn1)c1ccc([N+](=O)[O-])cc1Cl` were 25.9% (inactive) and 12.1%.
Taken in the same sequence, the figures for `CCn1c(-c2cc(OC)ccc2OC)csc1=Nc1c(C)n(C)n(-c2ccccc2)c1=O` were 12.4% (active) and -0.744%.
As for `O=C(CSc1nnc(-c2ccncc2)n1-c1ccc(Cl)cc1)Nc1ccc(C(=O)O)cc1`, the % cells with GFP-LC3 spots was 1.88% (inactive) and the toxicity amounted to -0.961%.
For the molecule `Cc1ccccc1OCC(=O)Nc1nc(C)c(C(=O)N(C)C)s1`, the % cells with GFP-LC3 spots was 28.3% (inactive) and the toxicity stood at -9.79%.
Turning to `N#Cc1c(-c2ccc(F)cc2)cc(C2CC2)nc1SCC(=O)c1cccs1`, the % cells with GFP-LC3 spots was 86.4% (active) and the toxicity stood at -1.55%.
Consider `COc1ccc(OC)c(C(=O)c2ccc(C(=O)N3CCN(Cc4csc(C)n4)CC3)cc2)c1`, for which the % cells with GFP-LC3 spots is 1.64% (inactive) and the toxicity came out at 6.76%.
On the same counts, the results for `CCc1nnc(NS(=O)(=O)c2ccc(NC(=S)NC(=O)c3cccs3)cc2)s1` are 5.87% (inactive) and -9.89%.
On the same counts, the results for `COc1cccc(NC(=S)N(CCc2c(C)[nH]c3ccccc23)Cc2ccco2)c1` are 9.78% (inactive) and 16.6%.
On the same counts, the results for `CC(=O)c1cc(NC(=O)c2ccccc2)c(=O)oc1/C=C/N(C)C` are 2.32% (inactive) and 8.72%.
With `Cc1occc1C(=O)N1CCCc2ccccc21`, the % cells with GFP-LC3 spots is 12.6% (inactive) and the toxicity is -3.33%.
Taken in the same sequence, the figures for `O=C(CS(=O)(=O)c1ccccc1)Nc1ccc(S(=O)(=O)Nc2ccccn2)cc1` were 0.85% (inactive) and 0.1%.
On the same counts, the results for `CC1CC2=C(CC1/C=N/NC(N)=S)C(C)(C)CCC2` (configuration not stated) are 39.4% (active) and 20%.
Taken in the same sequence, the figures for `Cc1c(NC(=O)/C=C/C(=O)O)cccc1[N+](=O)[O-]` were 8.95% (inactive) and -17.9%.
For the molecule `O=C(CSc1nc2[nH]ncc2c(=O)n1-c1ccccc1)N1CCCc2ccccc21`, the % cells with GFP-LC3 spots was 6.24% (inactive) and the toxicity stood at 17.2%.
Taken in the same sequence, the figures for `CCOc1ccc(CN2CCN(Cc3ccc(C)o3)CC2CCO)cc1` (configuration not stated) were 0.14% (inactive) and -9.23%.
On the same counts, the results for `COc1cc(OC)c(C(=O)Nc2ccccc2-c2ccccc2)cc1OC` are 7.38% (inactive) and -2.46%.
On the same counts, the results for `COc1ccc(C(=O)Nc2ccc(NC(=O)C(C)C)nc2)cc1` are 4.13% (inactive) and -1.69%.
For the molecule `CC(Oc1ccc(F)cc1F)C(=O)/C=C/N(C)C` (configuration not stated), the % cells with GFP-LC3 spots was 6.77% (inactive) and the toxicity was 7.51%.
Taken in the same sequence, the figures for `CN(C)S(=O)(=O)c1ccc2oc(SCC(=O)Nc3ccccc3F)nc2c1` were 0.884% (inactive) and -4.66%.
On the same counts, the results for `CCc1nc2ccccc2c(C(=O)NCc2ccc(OC)cc2)c1C` are 2.64% (inactive) and -18.8%.

Source of the values: PubChem BioAssay AID463193 (University of Pittsburgh Molecular Library Screening Center, 2010).
